Several values for one entry are separate records, joined by “and”; a condition that tells them apart may be missing. Equal entries are not always repeated. Inconclusive results are not listed. Activity calls are given as the source filed them. Calls follow the shape of the dose curve; as a rule, active = well fitted curve in the direction sought with a large enough effect; inconclusive = small, poorly fitted or top-dose-only effect, or another doubt; inactive = no such curve, though single readings can be large; an effect the other way counts as inactive or inconclusive.
Tests used:
[1] = target: Furin (Homo sapiens) (UniProt P09958); experiment: Furin counterscreen qHTS for Zika virus inhibitors (AID 1347149);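 also: purified recombinant full-length human furin enzyme at 5 nM; fluorescence gain from furin cutting a BOC-RVRR-AMC peptide substrate over 15 min; top concentration of the series differs between compounds; nearly all actives have a fitted effect of over 70% in size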
In short: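 Fluorogenic cleavage of BOC-RVRR-AMC (2 microM final, Km ~15 µM) was monitored (ex 340, em 450 nm) at 37C after 15 min RT preincubation of 5 nM furin with compounds in HEPES pH 7.0 buffer with CaCl2 and Triton X-100. Percent inhibition was fitted to a 4-parameter Hill curve.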

[2] = system: Zika virus NS2B-NS3 protease (unlinked); experiment: Optimization of GU AMC qHTS for Zika virus inhibitors: Unlinked NS2B-NS3 protease assay (AID 1347151); also: nearly all actives have a fitted effect of over 80% in size; also: potency is read from the fitted curve at half-maximal effect
In short: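 Percent inhibition is derived from the 15-min change in AMC fluorescence, normalized against no-inhibitor and no-enzyme controls, then fitted to a 4-parameter Hill curve. Aprotinin was the intraplate control.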

[3] = Confirmatory screen GU Rhodamine qHTS for Zika virus inhibitors qHTS (AID 1347157); also: nearly all actives have a fitted effect of over 70% in size; also: potency is read from the fitted curve at half-maximal effect
In short: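 Buffer 10 mM Tris-HCl pH 8.0, 0.01% Tween 20. Unlinked protease 25 nM; compound preincubation 15 min, RT, protected from light. Substrate Rhod110, 1.5 microM; ~15% conversion in 15 min.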

[4] = system: Zika virus NS2B-NS3 protease (linked construct); experiment: Confirmatory screen NINDS AMC qHTS for Zika virus inhibitors (AID 1347152); conditions: Purified linked NS2B-NS3, AMC substrate fluorescence; also: potency is read from the fitted curve at half-maximal effect; nearly all actives have a fitted effect of over 70% in size
In short: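 In this dose-response qHTS, AMC release from 10 microM Bz-Nle-KRR-AMC by 1 nM linked protease is measured over 15 minutes (about 20% conversion) at pH 8.0. Percent inhibition is fitted to a 4-parameter Hill curve.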

[5] = qHTS of pediatric cancer cell lines to identify multiple opportunities for drug repurposing: Primary screen for U-2 OS cells (AID 1347096); also: nearly all actives have a fitted effect of over 50% in size
In short: (§1)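 Viability after 48 h compound treatment at 37C, 500-1,000 cells/well, read as ATP luminescence with CellTiter-Glo. Primary screens used 11-point (MIPE, 0.78 nM-46 µM) or 8-point (NPC, 0.59 nM-46 µM) final concentrations; follow-up screens used 11-point dilutions.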

[6] = qHTS of pediatric cancer cell lines to identify multiple opportunities for drug repurposing: Primary screen for Saos-2 cells (AID 1347097); also: nearly all actives have a fitted effect of over 40% in size; also: potency is read from the fitted curve at half-maximal effect
In short: (§2)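 Following a 5-hour attachment period, cells at 500-1,000/well received compounds and were cultured for 48 hours. CellTiter-Glo was added and luminescence read to estimate viable, metabolically active cells.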

[7] = qHTS of pediatric cancer cell lines to identify multiple opportunities for drug repurposing: Primary screen for NB1643 cells (AID 1347099); also: nearly all actives have a fitted effect of over 50% in size
In short: as §2

[8] = qHTS of pediatric cancer cell lines to identify multiple opportunities for drug repurposing: Primary screen for LAN-5 cells (AID 1347100)
In short: as §1

[9] = qHTS of pediatric cancer cell lines to identify multiple opportunities for drug repurposing: Primary screen for BT-12 cells (AID 1347101); also: nearly all actives have a fitted effect of over 25% in size
In short: (§3)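 Cells (500-1,000/well) rested 5 h, then received compounds for 48 h; metabolically active cells were measured by CellTiter-Glo luminescence. Final concentrations spanned up to 46 µM (MIPE, 11-point) or 0.59 nM-46 µM (NPC, 8-point) in primary screens, 11-point in follow-ups.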

[10] = qHTS of pediatric cancer cell lines to identify multiple opportunities for drug repurposing: Primary screen for Rh18 cells (AID 1347102); also: nearly all actives have a fitted effect of over 65% in size
In short: as §1

[11] = qHTS of pediatric cancer cell lines to identify multiple opportunities for drug repurposing: Primary screen for RD cells (AID 1347104); also: nearly all actives have a fitted effect of over 55% in size
In short: as §2

[12] = qHTS of pediatric cancer cell lines to identify multiple opportunities for drug repurposing: Primary screen for MG 63 (6-TG R) cells (AID 1347105); also: nearly all actives have a fitted effect of over 50% in size
In short: as §2

[13] = qHTS of pediatric cancer cell lines to identify multiple opportunities for drug repurposing: Primary screen for control Hh wild type fibroblast cells (AID 1347106);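 also: series mostly up to about 46 µM; a drop in luminescence marks cytotoxicity and a rise apparent proliferation; nearly all actives have a fitted effect of over 55% in size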
In short: as §1

[14] = qHTS of pediatric cancer cell lines to identify multiple opportunities for drug repurposing: Primary screen for Rh30 cells (AID 1347107); also: series mostly up to about 46 µM; nearly all actives have a fitted effect of over 75% in size
In short: as §1

[15] = qHTS of pediatric cancer cell lines to identify multiple opportunities for drug repurposing: Primary screen for Rh41 cells (AID 1347108);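 also: series mostly up to about 46 µM; luminescence drop marks cytotoxic hits; nearly all actives have a fitted effect of over 70% in size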
In short: as §2

[16] = ZIKV-mCherry secondary qHTS for Zika virus inhibitors (AID 1347158); also: top concentration of the series differs between compounds
In short: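 Vero cells, 5,000/well, plated overnight at 37 °C, then compound added and infected with recombinant ZIKV-mCherry at MOI 1 for 48-72 h. PFA-fixed, Hoechst nuclear stain, high-content imaging; cells with mCherry intensity above 450 RFU scored infected, reported as percent infection.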

[17] = system: Zika virus NS2B-NS3 protease (unlinked complex); experiment: Confirmatory screen GU AMC qHTS for Zika virus inhibitors (AID 1347153); also: nearly all actives have a fitted effect of over 70% in size
In short: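 Noncovalent NS2B hydrophilic domain/NS3 protease complex (25 nM) in 10 mM Tris-HCl pH 8.0, 0.01% Tween 20 was preincubated 15 min at room temperature with compounds. Then 10 µM AMC substrate (Km 18.3 µM) was added; fluorescence was read over 15 min and fitted to a 4-parameter Hill equation.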

[18] = qHTS of pediatric cancer cell lines to identify multiple opportunities for drug repurposing: Primary screen for SK-N-SH cells (AID 1347098);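 also: DMSO served as neutral control and bortezomib at 2.3 µM as positive control; nearly all actives have a fitted effect of over 65% in size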
In short: as §3

[19] = qHTS of pediatric cancer cell lines to identify multiple opportunities for drug repurposing: Primary screen for OHS-50 cells (AID 1347103); also: nearly all actives have a fitted effect of over 40% in size
In short: as §3

[20] = target: N-terminal Xaa-Pro-Lys N-methyltransferase 1 (Homo sapiens) (UniProt Q9BV86); experiment: qHTS Assay for Inhibitors of N-terminal methyltransferase 1 (NTMT1): LOPAC validation of the NTMT1 SAHH-coupled ThioGlo3 Assay (AID 1347143); conditions: recombinant NTMT1, SAHH-coupled ThioGlo3 fluorescence
In short: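 Recombinant human NTMT1 (125nM) was pre-incubated 1 min at room temperature with compounds over a concentration range, then a mix of 100uM SAM, 10uM SAHH and 15uM ThioGlo3 (concentrations in added reagent) was added. ThioGlo3 fluorescence (ex 340/em 450nm) after 30 min was normalized to the initial reading.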

Measured: Potency

Chain of Furin (Homo sapiens) (P09958 whole entry, looked up): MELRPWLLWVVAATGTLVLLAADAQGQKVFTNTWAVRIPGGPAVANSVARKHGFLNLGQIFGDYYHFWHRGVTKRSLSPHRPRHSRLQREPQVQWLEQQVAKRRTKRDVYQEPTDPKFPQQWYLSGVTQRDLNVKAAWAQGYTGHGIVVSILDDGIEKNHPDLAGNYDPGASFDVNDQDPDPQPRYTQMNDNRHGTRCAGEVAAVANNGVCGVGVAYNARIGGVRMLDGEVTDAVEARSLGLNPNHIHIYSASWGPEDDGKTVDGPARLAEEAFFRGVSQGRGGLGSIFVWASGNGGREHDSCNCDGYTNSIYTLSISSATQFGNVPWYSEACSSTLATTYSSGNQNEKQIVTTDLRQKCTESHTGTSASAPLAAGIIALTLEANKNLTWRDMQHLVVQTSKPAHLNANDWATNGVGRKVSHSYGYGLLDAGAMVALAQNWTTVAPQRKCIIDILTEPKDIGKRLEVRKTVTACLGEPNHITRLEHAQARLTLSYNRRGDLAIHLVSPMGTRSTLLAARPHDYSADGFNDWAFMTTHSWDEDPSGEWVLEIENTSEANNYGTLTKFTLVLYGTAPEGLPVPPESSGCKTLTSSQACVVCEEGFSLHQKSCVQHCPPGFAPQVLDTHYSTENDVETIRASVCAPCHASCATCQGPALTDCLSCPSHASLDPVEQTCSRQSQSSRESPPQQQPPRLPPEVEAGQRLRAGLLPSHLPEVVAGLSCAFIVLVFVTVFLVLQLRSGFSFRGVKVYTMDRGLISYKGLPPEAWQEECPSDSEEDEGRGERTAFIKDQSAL
Chain of N-terminal Xaa-Pro-Lys N-methyltransferase 1 (Homo sapiens) (Q9BV86 whole entry, looked up): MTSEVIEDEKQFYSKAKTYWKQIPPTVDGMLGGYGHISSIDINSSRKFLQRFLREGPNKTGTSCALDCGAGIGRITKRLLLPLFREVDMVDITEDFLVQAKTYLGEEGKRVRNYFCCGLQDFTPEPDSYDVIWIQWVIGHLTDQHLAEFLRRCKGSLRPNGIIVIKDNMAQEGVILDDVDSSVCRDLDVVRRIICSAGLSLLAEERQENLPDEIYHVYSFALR

C[C@H]1O[C@@H](O[C@H]2[C@@H](O)C[C@H](O[C@H]3[C@@H](O)C[C@H](O[C@H]4CC[C@@]5(C)[C@H](CC[C@@H]6[C@@H]5C[C@@H](O)[C@]5(C)[C@@H](C7=CC(=O)OC7)CC[C@]65O)C4)O[C@@H]3C)O[C@@H]2C)C[C@H](O)[C@@H]1O
inactive: [1] | [2]

CC(C)(C)CC(C)(C)c1cc(Cc2cc(C(C)(C)CC(C)(C)C)cc(-n3nc4ccccc4n3)c2O)c(O)c(-n2nc3ccccc3n2)c1
inactive: [1] | [3]

O=C(O)Cc1cc(I)c(Oc2ccc(O)c(I)c2)c(I)c1
active: [4] 15.6 µM | [3] 2.21 µM and 10 µM
inactive: [1]

Nc1ccc(N=Nc2ccccc2)c(N)n1
inactive: [5] | [6] | [7] | [8] | [9] | [10] | [11] | [12] | [13] | [14] | [15]

Cc1cc(-c2ccc(N=Nc3c(S(=O)(=O)O)cc4cc(S(=O)(=O)O)cc(N)c4c3O)c(C)c2)ccc1N=Nc1c(S(=O)(=O)O)cc2cc(S(=O)(=O)O)cc(N)c2c1O
inactive: [16]
active: [3] 2.24 µM

CC1(C)C(\C=C/C=C\C=C/C=C2/N(CCCCS(=O)(=O)O)c3ccc4ccccc4c3C2(C)C)=[N+](CCCCS(=O)(=O)[O-])c2ccc3ccccc3c21
inactive: [16]
active: [3] 3.98 µM

O=C(OCc1ccccc1)c1ccc(O)cc1
inactive: [5] | [6] | [7] | [8] | [9] | [10] | [11] | [12] | [13] | [14] | [15]

CO[C@H]1C[C@H](O[C@@H]2/C(C)=C/C[C@@H]3C[C@@H](C[C@]4(CC[C@H](C)[C@@H](C5CCCCC5)O4)O3)OC(=O)[C@@H]3C=C(C)/C(=N/O)[C@H]4OC/C(=C\C=C\[C@@H]2C)[C@]43O)O[C@@H](C)[C@@H]1O
inactive: [17]

CC(=O)Oc1cccc2c1C(=O)c1c(OC(C)=O)cc(C(=O)O)cc1C2=O
inactive: [5] | [18] | [9] | [10] | [11] | [13] | [14] | [15]

O=C1c2ccccc2C(=O)c2c1ccc(O)c2O
active: [6] 23.7 µM
not listed: [1] | [2] | [3] | [4] | [16] | [17] | [20]
inactive: all other assays above

CN(C)CCCSc1ccccc1NC(=O)/C=C/c1ccccc1
active: [6] 21.1 µM
inactive: [5] | [18] | [10] | [12] | [13] | [14] | [15]

O=C(O)CCC(=O)c1ccc(-c2ccccc2)cc1
not listed: [1] | [2] | [3] | [4] | [16] | [17] | [20]
inactive: all other assays above

N[C@@H](Cc1cc(I)c(Oc2ccc(O)c(I)c2)c(I)c1)C(=O)O
inactive: [1]

Cc1cc(-c2ccc(N=Nc3ccc4c(S(=O)(=O)O)cc(S(=O)(=O)O)c(N)c4c3O)c(C)c2)ccc1N=Nc1ccc2c(S(=O)(=O)O)cc(S(=O)(=O)O)c(N)c2c1O
inactive: [1] | [16]

Oc1ccc(/C=C/c2cc(O)cc(O)c2)cc1
active: [20] 50.1 µM | [2] 26.7 µM
not listed: [1] | [3] | [4] | [12] | [16] | [17] | [18]
inactive: all other assays above

COc1ccc2nc(NC(=O)Nc3ccccc3)sc2c1
inactive: [5] | [18] | [7] | [8] | [9] | [10] | [11] | [12] | [13] | [14] | [15]
